62 compounds from PubChem BioAssay AID1850 (Southern Research Specialized Biocontainment Screening …, 2009) can be followed below.

“And” between values parts separate entries of the source, which are not always exact repeats. Equal values may be shown once. Among all 310,000 compounds or so, about 1,000 (0.32%) were called active. Only a sample is shown. Measured potencies and affinities stand elsewhere. A number with no mark means an inactive call. The rule behind the calls is not given here.

The assay can be described thus: Inhibition of PhoP regulon, Salmonella typhi GFP reporter cells, confirmation, 4 h (AID 1850).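 Note: 0% = induced wells with vehicle and 100% = uninduced wells.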 To be noted: Salmonella Typhi PhoP-promoter GFP reporter, fluorescence, at 50 µM, hits give high values.
In general, inhibition refers to the relative decrease from the control value, in per cent. For the compound `CCC(C)NC(=O)CSc1nc2ccc(N3CCOCC3)cc2c(=O)n1CCc1ccccc1` (configuration not stated), the inhibition is -0.99%. `Cc1cc(C(=O)N/N=C/c2c(C)n(C)c3ccccc23)n[nH]1`: the inhibition was -9.94%. Take `O=C(O)[C@@H]1CC(O)CN1C(=O)CCc1c[nH]c2ccccc12` (some centres not stated): the inhibition is 6.6%. With `CN(C)CC/C=C1/c2ccccc2Sc2ccc(Cl)cc21`, the inhibition is 21%. As for `COc1cc2c(cc1Cl)/C(=C\CCN(C)C)c1ccccc1S2`, the inhibition was 2.09%. Consider `COc1cc(Cl)cc2c1Sc1ccccc1/C2=C/CCN(C)C`, for which the inhibition is -4.02%. For `CN(C)CC/C=C1/c2ccc(F)cc2Sc2ccc(Cl)cc21` the value was -10.8%; for `CN(C)CC/C=C1\c2cc(Cl)ccc2Sc2cc(F)c(F)cc21`, 10.9%. As for `CN(C)CC/C=C1\c2cc(F)ccc2CSc2ccccc21`, the inhibition was 1.61%. For `CN(C)CC/C=C1/c2ccccc2Sc2c(O)cc(Cl)cc21` the value was 14.1%; for `CN(C)CC/C=C1/c2cc(F)ccc2CSc2ccc(F)cc21`, -7.52%; for `Cc1cccc(OCCCC(=O)Nc2ccc(S(N)(=O)=O)cc2)c1`, -6.31%.

As to `CCCCCCSc1ccc(-c2nc3ccccn3c2NCCCC)cc1`, the inhibition is -1.64%. Regarding `CC(C)CC(=O)c1c[nH]c(C(=O)NCCCN2CCOCC2)c1`, the inhibition was 0.393%. For the compound `CCc1nnc(NC(=O)C=C(C)C)s1`, the inhibition was -12.1%. Regarding `O=C(CSc1nccn1-c1ccccc1)NCc1ccc(F)cc1`, the inhibition was 5.7%. With `Cc1cc(C)cc(NC(=O)N2CCC(NC(=O)c3ccco3)CC2)c1`, the inhibition was -4.45%. As for `COc1cc(C2(O)CCCCC2C)cc(OC)c1OC` (configuration not stated), the inhibition was 0.64%. For `CC(C)C(C(=O)NCc1ccco1)N(Cc1ccco1)C(=O)CNS(=O)(=O)c1ccc(F)cc1` (configuration not stated) the value was -1.96%.

As to `COc1ccc(Cl)cc1NC(=S)NCc1cccs1`, the inhibition was -1.43%.

`Cc1ccc(NC(=O)c2cc(NC(=O)C3CC=CCC3C(=O)O)ccc2N2CCOCC2)cc1` (configuration not stated): the inhibition was -15.3%. With `C/C(=N\NC(=O)c1ccc(F)cc1)c1ccc(NC(=O)Cc2ccccc2)cc1`, the inhibition is -10.7%. In the case of `c1ccc2c(NCC3CCCO3)nc(N3CCOCC3)nc2c1` (configuration not stated), the inhibition was 0.7%. Then `Oc1ccccc1Nc1nc(NCC2CCCO2)c2ccccc2n1` (configuration not stated), with 19.4%; and `Oc1ccccc1-c1nc(NCC2CCCO2)c2ccccc2n1` (configuration not stated), with -0.56%. For `COc1cccc(-c2nc(NCC3CCCO3)c3ccccc3n2)c1O` (configuration not stated) the value was 0.02%; for `COc1ccc(-c2cc(C(=O)NCC3CCCO3)c3ccccc3n2)c(OC)c1` (configuration not stated), -4%; for `COc1ccc(S(=O)(=O)Nc2nc3ccccc3nc2NCC2CCCO2)cc1` (configuration not stated), -1.23%.

On to `Oc1ccc(Cl)cc1Nc1nc(NCC2CCCO2)c2ccccc2n1` (configuration not stated), for which the inhibition was 3.79%. Consider `COc1ccccc1Nc1nc(NCC2CCCO2)c2ccccc2n1` (configuration not stated), for which the inhibition was 29.6%. On to `O=C1CN=C(c2ccc[nH]2)c2cc(Cl)ccc2N1`, for which the inhibition is -4.67%. Turning to `COC(=O)C1SCC2C(=O)N(Cc3cccc(C)c3)CC(=O)N21` (configuration not stated), the inhibition was 0.26%. Regarding `CN1C(=S)SC(C)(C)C1(C)NO` (configuration not stated), the inhibition was -6.1%. Then `O=C(CSc1nccn1Cc1ccccc1)Nc1ccccc1`, with -2.04%; and `CN(C)N1C(N)=C(C#N)C(c2ccc3c(c2)OCO3)C2=C1CC(C)(C)CC2=O` (configuration not stated), with -10.5%; and `CC(C)Oc1ccc(-c2nc(NCC3CCCO3)c3ccccc3n2)cc1` (configuration not stated), with -13.6%.

Regarding `c1ccc(-c2nc(NCC3CCCO3)c3ccccc3n2)nc1` (configuration not stated), the inhibition was 2.1%. `O=C(CN1CCN(c2ccc([N+](=O)[O-])cc2Cl)CC1)N1CCOCC1`: the inhibition was 2.81%. With `CC[N+](C)(C)CCN(Cc1ccc(Cl)cc1)c1ccccn1`, the inhibition was 1.18%. For `COc1ccc(CN(CCN(C)C)c2ccccn2)cc1` the value was -13% and 6.04%; for `CCC(=O)N1CCc2cc(S(=O)(=O)NC(Cc3ccccc3)C(=O)O)ccc21` (configuration not stated), -1.37%; for `Cc1nc(C(=O)NCCCO)cc2c1[nH]c1ccccc12`, -6.79%. As to `Cc1ccc(S(=O)(=O)N(CC(=O)NCc2ccncc2)Cc2ccc(F)cc2)cc1`, the inhibition was 3.98%.

Regarding `COc1ccc2[nH]cc(/C=N/NS(=O)(=O)c3ccc(C)cc3)c2c1`, the inhibition was 15.2%. `NC(=S)N/N=C/c1c[nH]c2ccc(OCc3ccccc3)cc12`: the inhibition was -7.88%. On to `CSc1cccc(NC(=O)CCCOc2ccc(Cl)cc2C)c1`, for which the inhibition is -5.44%. Then `CCN(CC)CCNCc1cc(Br)ccc1OCC(=O)NCc1ccccc1`, with -28.2%; and `CCCNCc1cc(Br)ccc1OCC(=O)NCCc1ccccc1`, with -3.03%; and `CCOc1ccccc1CNC(=O)Cn1ccc2cc(S(=O)(=O)N3CCCC3)ccc21`, with 3.38%. Take `Cc1c(C(=O)NC(Cc2ccccc2)c2nc3ccccc3[nH]2)cccc1[N+](=O)[O-]` (configuration not stated): the inhibition is -6.76%. Take `O=Nc1c(O)[nH]c2c(F)cccc12`: the inhibition is -3.73%. For the compound `O=Nc1c(O)n(Cc2ccccc2)c2ccccc12`, the inhibition was -9.56%. Take `CCOC(=O)CC(c1ccc(N)cc1)n1c(C)ccc1C` (configuration not stated): the inhibition is -3.47%. Consider `COc1ccc(Cc2noc(CN3CCCC(C(=O)c4cccs4)C3)n2)cc1OC` (configuration not stated), for which the inhibition was -18.4%. For `CCn1c(SCC(=O)NC2CCS(=O)(=O)C2)nnc1-c1ccccc1` (configuration not stated), the inhibition was 3.32%.

As for `Cc1nnc(SCC(=O)NC2CCS(=O)(=O)C2)n1-c1ccccc1` (configuration not stated), the inhibition was 6.38%. With `CN(C)c1nc(SCC(=O)Nc2ccccc2)nc(N2CCOCC2)n1`, the inhibition was 3.38%.

Take `O=C1CN(Cc2cc(=O)oc3cc4c(cc23)CCC4)CCN1`: the inhibition was -4.78%. Regarding `CC1(C)C(=O)Nc2ccccc2N1C(=O)COC(=O)/C=C/c1ccc(OC(F)F)cc1`, the inhibition is -3.59%. Turning to `COc1cccc(C(C(=O)NC2CCCCC2)N(C(=O)Cc2cccs2)c2ccc(-n3cnnn3)c(OC)c2)c1` (configuration not stated), the inhibition is -9.92%. Take `CC1CC(NC(=O)/C(C#N)=C/c2ccc[nH]2)CC(C)(C)C1` (configuration not stated): the inhibition is 5.38%. As to `N#C/C(=C\c1ccccc1)C(=O)NC1CC1`, the inhibition was 2.22%.
